HEK cytotox: cytotoxic compounds in HEK 293 cells | HEK 293 viability, ATP luminescence (CellTiter-Glo), 48-72 h | Potency, µM (top dose mostly 115 µM), without a hit: at the top dose activity change, negative = cytotoxicity, hits mostly inhibitors | 94,000 tested, 6.6% active; also: nearly all actives have a fitted effect of over 60% in size
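HEK 293 seeded at 250 cells/well receive compound via pintool. After 48 or 72 hr at 37 degree Celsius, 5% CO2 and 95% humidity, CellTiter-Glo is dispensed and luminescence read following 10 min at room temperature.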
NPR1 antag: human Npr1 receptor antagonism. HEK293 hNpr1 GloSensor cGMP, ANP-stimulated luminescence. Potency, µM (doses to about 46.3 µM), for the others: at the top dose activity change, negative = inhibition, most hits filed as inhibitors. 76,000 tested, 1.6% active; calls by dose curve; also: nearly all actives have a fitted effect of over 60% in size
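HEK293 cells stably expressing human Npr1 and cGMP GloSensor pGS-40F, loaded 2 h with 2% GloSensor reagent, given compound 30 min at room temperature. Luminescence read before and 20 min after 0.1 nM hNppA.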
GPT2 inh: GPT2 alanine aminotransferase inhibition; Q8TD30; Recombinant GPT2, coupled pyruvate oxidase/HRP Amplex Red fluorescence; Potency, µM (titrated, usually from 57.7 µM), without a hit: at the highest dose activity change, negative = inhibition, actives largely listed as inhibitors; 100,000 tested, 0.25% active; AID 1671188; also: nearly all actives have a fitted effect of over 60% in size
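Recombinant GPT2 (10ng/uL) with 250uM a-KG and 2mM L-alanine, 30 min at room temperature, in HEPES pH 7.5 buffer. Pyruvate detected by pyruvate oxidase/HRP/Amplex Red fluorescence after 30 min in the dark; AOA (50uM) as positive control.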
3T3 cytotox: NIH 3T3 cell cytotoxicity | NIH 3T3 viability, CellTiter-Glo ATP luminescence, 48-72 h | Potency, µM (series often up to 96.7 µM), inactives show top-dose activity change, negative = cytotoxicity, hits mostly inhibitors | 94,000 tested, 4.3% active; also: nearly all actives have a fitted effect of over 55% in size
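Cytotoxicity was measured by CellTiter-Glo ATP luminescence after 48 or 72 h compound exposure at 37 °C. Mouse NIH 3T3 fibroblasts were seeded at 400 cells/well and dosed by 23 nL pin transfer.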
FLuc inh: blocks purified firefly luciferase enzyme activity; P08659; Potency, µM (top dose mostly 115 µM), most hits filed as inhibitors; purified P. pyralis luciferase, luminescence, biochemical; 76,000 tested, 2.5% active; also: nearly all actives have a fitted effect of over 65% in size
Target sequence (P08659 whole entry, looked up): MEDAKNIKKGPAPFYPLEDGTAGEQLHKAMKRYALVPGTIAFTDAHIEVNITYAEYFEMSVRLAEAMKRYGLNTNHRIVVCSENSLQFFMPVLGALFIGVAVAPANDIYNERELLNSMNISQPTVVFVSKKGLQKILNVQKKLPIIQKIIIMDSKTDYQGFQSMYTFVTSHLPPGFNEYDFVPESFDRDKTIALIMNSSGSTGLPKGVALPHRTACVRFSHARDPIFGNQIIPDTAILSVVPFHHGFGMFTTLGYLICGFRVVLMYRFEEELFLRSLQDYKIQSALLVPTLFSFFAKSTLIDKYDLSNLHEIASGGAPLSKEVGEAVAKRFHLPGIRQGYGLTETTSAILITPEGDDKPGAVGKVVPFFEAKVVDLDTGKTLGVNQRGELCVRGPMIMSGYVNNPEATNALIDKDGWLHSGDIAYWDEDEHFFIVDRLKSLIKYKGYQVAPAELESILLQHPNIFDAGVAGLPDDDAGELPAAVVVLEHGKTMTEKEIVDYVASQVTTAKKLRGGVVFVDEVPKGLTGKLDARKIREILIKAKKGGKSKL
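Purified 10nM P. pyralis luciferase with 10uM D-luciferin and 10uM ATP in 50mM Tris acetate pH 7.5, 10mM Mg acetate, 0.01% Tween-20, 0.05% BSA. qHTS titration; luminescence read by CCD imager.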
Active calls of the source: *; i = inactive; ? = inconclusive; nt = not tested or not shown; ! = not active in a repeat; [ ] = another dose, or the depositor's remark. The list is not random: actives were taken first. Their share in the collection is about 10%. Unless noted, calls follow the shape of the dose curve; as a rule, active = well fitted curve in the direction sought with a large enough effect; inconclusive = small, poorly fitted or top-dose-only effect, or another doubt; inactive = no such curve, though single readings can be large; an effect the other way counts as inactive or inconclusive. % is scaled to controls: 0 for no effect and ±100 for the full control effect; potency is read from the fitted curve at half-maximal effect.

SMILES	HEK cytotox	NPR1 antag	GPT2 inh	3T3 cytotox	FLuc inh
COc1ccc(-c2cc(N3CCCN(C(=O)c4ccccc4)CC3)n[nH]2)cc1	?	3.1%	-1.5%	-11.0%	i
CCN1C(=O)C2CC3(CCN(Cc4cccc(OC(F)(F)F)c4)CC3)CN2C1=O (centres undefined)	39.8µM*	-21.4%	1.0%	?	i
COc1ccc(-c2ccc3c(c2)C(=O)N2CCN(C(=O)CC(C)(C)C)C[C@@H]2C(=O)N3)cc1	?	-1.4%[70.6 µM]	-19.2%[88.5 µM]	?	i
COc1ccc(-c2cc(N3CCCC(NC(=O)c4cc(C)cc(C)c4)C3)n[nH]2)cc1 (centres undefined)	44.7µM*	-17.4%	?	39.8µM*	?
Cc1noc(C)c1-c1cc2c(cc(C)n2C)c(-c2cccc(CO)c2)n1	?	-20.3%[70.6 µM]	?	44.7µM*	i
O=C(c1ccc(F)c(F)c1)N1CCCC(n2cc(-c3nc(-c4ccccc4)no3)nn2)C1 (centres undefined)	44.7µM*	11.2µM*	-9.6%	?	?
Cc1nn(-c2ccccc2)c2c1C(C1CC1)N(C1CN(C(=O)Nc3ccc(Cl)cc3)C1)C2=O (centres undefined)	-7.2%	nt	nt	-11.0%	nt
O=C(C1CCCC1)N1CCC2(CC1)CC(c1cccc(C(F)(F)F)c1)=NO2	44.7µM*	nt	nt	?	nt
CN(CCc1ccccn1)c1ncccc1CNC(=O)c1cc(C2CC2)no1	-22.9%	1.1%	4.6%	-24.8%	i
O=[S+]([O-])(NC1CCN(Cc2ccc(-c3ccsc3)cc2)C1)c1cccc(C(F)(F)F)c1 (centres undefined)	28.2µM*	nt	i	15.8µM*	nt
O=C(C1CCCC1)N1CC2(CCN(CC3CCCCC3)C2)Cc2ccccc21 (centres undefined)	?	nt	i	31.6µM*	nt
O=C1c2c(nc(COc3cc(F)cc(F)c3)n2Cc2ccccc2)NCCN1Cc1ccccc1F	?	-19.2%	-5.2%	25.1µM*	i
Cc1cc(F)ccc1OC1CN(Cc2ccc(C(F)(F)F)cc2)C1	100µM*	-20.6%[70.6 µM]	i	?	i
O=C(Nc1ccc2c(c1)OCCO2)N1CCC(Cc2nc(-c3ccncc3)n[nH]2)CC1	-7.3%	-22.3%	i	-31.1%	79.4µM*
COc1ccc(OC)c(NC(=O)c2c(C)oc3ccn(Cc4cccc(F)c4)c(=O)c23)c1	-12.5%	-0.1%	i	-10.5%	i
COc1ccc(-c2cc(C(=O)N3CCOC(c4ccc(F)cc4)C3)[nH]n2)cc1 (centres undefined)	?	-26.7%	-7.5%	?	i
Cc1ccc(OCCC2CCN(C(=O)CCc3ccccc3)C2)cc1 (centres undefined)	?	-1.2%	?	?	i
CN1CC(=O)N(C2CCCC2)Cc2c(NCCc3ccc(Cl)cc3)ncnc21	?	nt	-3.2%	?	nt
COCCN1Cc2ccc(NCc3ccccc3)nc2C(C)(C(=O)NC2CCOCC2)C1 (centres undefined)	?	0.8%[70.6 µM]	?	?	i
Cc1ccc(C)c(-c2cc3c(=O)n(CCNC(=O)c4ccccc4F)ccn3n2)c1	?	-15.2%	4.3%	?	i
COc1ccccc1C(=O)N1CCC(Cc2nc(C(C)C)no2)CC1	?	-4.3%	-6.1%	-20.4%	i
COc1ccc(-c2ccnc3nc(-c4ccccc4OC)nn23)cc1OC	?	0.0%	i	?	i
CN1CCCC2(CCN(C(=O)CCc3ccccc3O)C2)C1=O (centres undefined)	i	3.3%	2.3%[11.5 µM]	2.2%	i
CN1C(=O)[C@@H]2C[C@@H](CN2C2CCC2)Oc2ccccc21	89.1µM*	-15.7%[70.6 µM]	i	50.1µM*	i
CSc1ccc(-c2cccc(C(=O)NCC(=O)NCc3ccc(C(F)(F)F)cc3)c2)cc1	44.7µM*	nt	i	?	nt
SMILES	HEK cytotox	NPR1 antag	GPT2 inh	3T3 cytotox	FLuc inh
O=C1c2cnc(-c3ccc(O)c(F)c3)nc2OCCN1c1ccccc1	44.7µM*	-25.1%[70.6 µM]	4.0%[88.5 µM]	8.91µM*	?
CN(Cc1cc(C[C@H]2CNCC[C@H]2CC(=O)N2CCN(c3ccccc3)CC2)no1)c1ccccc1	?	-17.4%	-3.1%	20µM*	i
COCCN[C@@H]1C[C@@H]2c3[nH]c4ccccc4c3C[C@@H](C(=O)OC)N2[C@H](c2ccc(Cl)c(F)c2)C1	?	?	i	14.1µM*	i
Cc1ccc(-c2cc(N3CCCN(C(=O)c4ccc5c(c4)OCO5)CC3)n[nH]2)cc1C	?	-16.3%	?	?	i
O=C1COc2ccc(-c3ccc(F)cc3)nc2CN1Cc1ccccc1F	100µM*	-21.6%[70.6 µM]	-0.3%[88.5 µM]	?	i
O=C(C1CC1)N1CCC(Cc2nc(-c3ccc(F)cc3)no2)CC1	?	?	-1.9%	?	i
O=C(NCCc1ccccc1)c1cnc2n[nH]c(-c3ccccc3)c2n1	-26.1%[172 µM]	-17.0%[70.6 µM]	i	?	i
O=C(C1CC1)N1CCCN(CCc2ccccc2)c2ccccc21	?	-14.5%	i	31.6µM*	i
O=S(=O)(c1ccccc1)N1CCC(F)(c2nc(-c3ccncc3)no2)CC1	31.6µM*	nt	i	?	nt
CC(C)S(=O)(=O)NCC1CN(CC2CC2)CC12CCCCC2 (centres undefined)	-8.7%	nt	2.6%	-30.3%	nt
Cc1cnc(C2CCN(C(=O)C3CCCC3)C2)n1Cc1ccccc1 (centres undefined)	-20.6%	-19.6%	-11.2%	-10.8%	i
COc1ccc(-c2noc(-c3cccn3CC(=O)Nc3ccc(C)cc3)n2)cc1F	-4.8%	-1.8%	i	-9.7%	i
N#Cc1cccc(CN2CCC(c3nc4ccc(F)cc4c(=O)[nH]3)CC2)c1	22.4µM*!	1.5%	?	?	i
Cc1noc(C)c1[S+](=O)([O-])N1CCn2c(nn(-c3cccc(Cl)c3)c2=O)C1	-27.0%	nt	i	-16.1%	nt
COc1ccccc1-c1nc2nccc(-c3cc4ccccc4o3)n2n1	89.1µM*	-10.3%	-26.1%	?	i
CCNC(=O)N[C@H]1[C@H](O)[C@@H](N2CCN(C(C)=O)CC2)[C@@H]2OC[C@H]1O2	-8.1%[172 µM]	3.2%[70.6 µM]	?	-13.2%[174 µM]	i
CC1=C[C@@H](CNS(=O)(=O)c2ccc(Cl)cc2)[C@H](C(C)C)C[C@H]1CC(=O)N1CCOCC1	?	?	?	31.6µM*	i

Assay outcomes as filed in PubChem.
